Laboratory results as given in PubChem BioAssay (NCATS).
Records with an inconclusive call do not appear. Activity calls are given as the source filed them. Unless noted, the call rests on the fitted dose curve; in most records, active means well fitted curve in the direction sought with a large enough effect; inconclusive means small, poorly fitted or top-dose-only effect, or another doubt; inactive means no such curve, though single readings can be large; an effect the other way counts as inactive or inconclusive.

Experiments:
[1] = Cell Viability - BJ (AID 421; calls by dose curve;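 further: potency means the concentration at half of the fitted maximal effect; cells exposed to compound for 40 hours at 37 °C before readout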); details: BJ fibroblast viability, qHTS
Summary of the method: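 Normal human BJ foreskin fibroblasts, 1500/well in complete medium, treated 40 hr at 37 °C. Cellular ATP by CellTiter-Glo luminescence; normalized to DMSO and 100 uM tamoxifen, AC50 from Hill fit.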

[2] = Cell Viability - Jurkat (AID 426;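 active means dose-dependent loss of cell ATP signal giving a full or clear fitted curve, ranked by lower potency value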; further: potency means the concentration at half of the fitted maximal effect); details: qHTS
Summary of the method: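 Cells of the human T-cell leukemia line Jurkat (E6-1) are seeded at 5000 per well, treated with compound across a concentration range for 40 hours at 37 °C, then lysed with CellTiter-Glo; luminescence reports ATP.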

[3] = Cell Viability - Hek293 (AID 427;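 active means compounds whose dose-response curve shows a full or clear partial loss of cell viability, called from curve shape rather than a numeric limit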;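 further: potency means the concentration at half of the fitted maximal effect; cells exposed to compound for 40 hours at 37 °C before reading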); details: qHTS
Summary of the method: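 HEK293 cells in complete medium were exposed to compound for 40 hr at 37 °C, then cellular ATP was read by CellTiter-Glo luminescence. Data were normalized to DMSO (basal) and 100 uM tamoxifen (100% inhibition), and AC50 came from Hill fits.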

[4] = Cell Viability - HepG2 (AID 433; calls by dose curve;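 further: potency means the concentration at half of the fitted maximal effect; potency for ATP loss meaning cytotoxicity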); details: qHTS
Summary of the method: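 Cytotoxicity is scored as loss of intracellular ATP in HepG2 cells exposed to compounds for 40 h. Concentration-response curves, normalized to DMSO and 100 uM tamoxifen, give AC50 values.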

[5] = Cell Viability - MRC5 (AID 434; calls by dose curve;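 further: potency means the concentration at half of the fitted maximal effect; potency reflects cytotoxicity seen as loss of intracellular ATP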); details: MRC5 lung fibroblast viability, qHTS
Summary of the method: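 AC50 values come from Hill-equation fits of intracellular ATP loss, measured by CellTiter-Glo luminescence. Normal lung fibroblasts (MRC5) had 40 hr compound treatment at 37 C, normalized between DMSO and 100 uM tamoxifen.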

[6] = Cell Viability - N2a (AID 540); details: N2a mouse neuroblastoma cell viability; at 92.2 µM (top of the series);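 further: plate controls were DMSO alone for no effect and tamoxifen control for full effect; nearly all actives have a fitted effect of over 45% in size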
Summary of the method: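 Cytotoxicity was scored as loss of cellular ATP in N2a cells, a mouse neuroblastoma line. Compounds are applied in a qHTS concentration series for 40 hr at 37 °C.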

[7] = Cell Viability - NIH 3T3 (AID 541); details: NIH 3T3 cell viability, qHTS; at 92.2 µM (top of the series);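 further: plate controls were DMSO alone for no effect and tamoxifen positive control for full effect; nearly all actives have a fitted effect of over 25% in size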
Summary of the method: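 Cells seeded at 1000/well, rested 5 hr at 37 °C, then dosed and incubated 40 hr at 37 °C. CellTiter-Glo added, 20 min room temperature, luminescence read. AC50 by Hill fit.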

[8] = Cell Viability - H-4-II-E (AID 543); further: on the % scale 0 is the no-effect control and ±100 the full control effect; nearly all actives have a fitted effect of over 35% in size
Summary of the method: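 Cells seeded at 1500 per well and rested 5 hr; compounds added; 40 hr incubation at 37 °C; CellTiter-Glo added, 20 min at room temperature; luminescence read. Hill-equation fits gave AC50.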

[9] = Cell Viability - SH-SY5Y (AID 544);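 further: 0% = DMSO alone and -100% = 100 µM tamoxifen; nearly all actives have a fitted effect of over 55% in size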
Summary of the method: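 Cells were plated at 1500 per well and allowed 5 hr at 37 °C. Compounds were added across a concentration range and incubated 40 hr at 37 °C. CellTiter-Glo was added for 20 min at room temperature before luminescence reading.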

[10] = Cell Viability - Renal Proximal Tubule (AID 545);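 further: 0% = DMSO only and -100% = 100 µM tamoxifen; nearly all actives have a fitted effect of over 40% in size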
Summary of the method: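 Cytotoxicity is scored as a concentration-dependent drop in cellular ATP in primary rat renal proximal tubule cells exposed for 40 hr. AC50 derives from Hill modelling.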

[11] = Cell Viability - Mesenchymal (AID 546);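 further: cells exposed to compound for 40 hours before reading; 0% = DMSO only and -100% = 100 µM tamoxifen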
Summary of the method: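 CellTiter-Glo luminescence (intracellular ATP, 20 min room temperature) after 40 hr compound exposure at 37 °C of 1000 glomerulus-derived human kidney mesenchymal cells/well; AC50 values obtained by fitting qHTS concentration-response data to the Hill equation.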

[12] = Cellular Toxicity (caspase-3) HepG2 (AID 654);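 further: cells exposed to compound for 16 hours before reading; 0% = DMSO alone and 100% = caspase signal from 100 µM tamoxifen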
Summary of the method: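 Caspase 3/7 activation in HepG2 is measured as rising luminescence after a 16 hr treatment at 37 °C. Values are scaled between DMSO basal and 100 uM tamoxifen, and AC50 is fitted with the Hill equation.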

[13] = Cellular Toxicity (caspase-3) Jurkat (AID 655);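 further: cells exposed to compound for 16 h at 37 °C before reading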
Summary of the method: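 Caspase 3/7 activation is scored as increased luminescence in Jurkat cells cultured with compound for 16 hours in complete medium. AC50 values come from Hill fits of qHTS concentration-response data normalized to DMSO and 100 uM tamoxifen controls.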

[14] = Cellular Toxicity (caspase-3) HUV-EC-C (AID 656);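 further: 0% = DMSO basal and 100% = 100 µM tamoxifen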
Summary of the method: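 Read-out: luminescence proportional to caspase 3/7 activity, measured 20 min after adding Caspase-Glo 3/7 reagent. Cells (HUV-EC-C) had received compound for 16 hr at 37°C. Increases relative to DMSO and 100 uM tamoxifen gave concentration-response AC50 values.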

[15] = Cellular Toxicity (caspase-3) SHSY5Y (AID 657)
Summary of the method: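 Cells plated and incubated 5 h at 37 °C, dosed over a concentration range, incubated 16 h, then given Caspase-Glo 3/7 reagent for 1 h at room temperature before luminescence reading. Staurosporine (10 uM) defined full stimulation.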

[16] = Cellular Toxicity (caspase-3) BJ (AID 658);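 further: 0% = DMSO basal and 100% = 10 µM staurosporine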
Summary of the method: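 Caspase-Glo 3/7 luminescence, read 1 hr after reagent at room temperature, in normal BJ fibroblasts exposed 16 hours at 37 °C. AC50 values from Hill-equation concentration-response, scaled between DMSO basal and 10 uM staurosporine as 100%.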

[17] = Cellular Toxicity (caspase-3) MRC-5 (AID 659);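 further: 0% = DMSO basal and 100% = 10 µM staurosporine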
Summary of the method: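 Luminescent Caspase-Glo 3/7 read-out (1 h, room temperature) after a 16 h, 37 °C compound exposure of MRC-5 lung fibroblasts at 1500 cells/well. Concentration-response AC50 from Hill equation; 0% DMSO, 100% 10 uM staurosporine.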

[18] = Cellular Toxicity (caspase-3) Mesangial (AID 660);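 further: cells exposed to compound for 16 h before the caspase read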
Summary of the method: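 Seed cells derived from normal human renal glomeruli, incubate 5 h, add compounds across concentrations and incubate 16 h at 37 °C. Caspase 3/7 activation is then quantified by luciferase light, with AC50 derived by Hill modeling.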

[19] = Cellular Toxicity (caspase-3) SK-N-SH (AID 661);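 further: 0% = DMSO basal and 100% = 10 µM staurosporine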
Summary of the method: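 Cells were seeded and incubated 5 hr at 37 °C, dosed with compound over a concentration range for 16 hr, then given Caspase-Glo 3/7 reagent for 1 hr at room temperature before luminescence reading.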

[20] = Cellular Toxicity (caspase-3) H-4-II-E (AID 663);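 further: cells exposed to compound for 16 hr before readout; 0% = DMSO basal and 100% = 100 µM tamoxifen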
Summary of the method: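 Caspase 3/7 activation measured by luminescent aminoluciferin substrate cleavage after 16 hr compound treatment of H-4-II-E cells in complete medium. Increase normalized between DMSO (basal) and 100 uM tamoxifen (100%); Hill-equation AC50 from concentration-response.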

[21] = Cellular Toxicity (caspase-3) Hek293 (AID 664);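 further: cells exposed to compound for 16 h at 37 °C before readout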
Summary of the method: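 qHTS, HEK293 (human embryonic kidney), 16 h cpd exposure in complete medium. Caspase-3/7 activation = luminescence increase; normalized to DMSO/100 uM tamoxifen; Hill-fit AC50.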

[22] = Cellular Toxicity (caspase-3) N2a (AID 665);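 further: compound exposure lasted 16 h at 37 °C before readout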
Summary of the method: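 Caspase-3/7 activation, measured as increased luminescence from aminoluciferin release, is quantified in mouse N2a cells exposed to compounds for 16 h. Values are normalized to DMSO and 10 uM staurosporine, with AC50 derived by Hill modelling.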

[23] = Cellular Toxicity (caspase-3) NIH 3T3 (AID 666);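 further: 0% = DMSO basal and 100% = 100 µM tamoxifen stimulation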
Summary of the method: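 Cells were plated at 1000 per well and incubated 5 hr at 37°C, then compound was added for 16 hr. Caspase-Glo 3/7 reagent followed for 20 min at room temperature before luminescence was read.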

[24] = Cellular Toxicity (caspase-3) Renal Proximal Tubule (AID 667);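 further: cells exposed to compound for 16 hours at 37 °C before detection; 0% = DMSO basal and 100% = 10 µM staurosporine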
Summary of the method: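 In qHTS format, rat primary proximal tubule cells seeded at 1000 per well are exposed to compounds for 16 hours at 37 °C. An increase in Caspase-Glo 3/7 luminescence indicates caspase activation.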

[25] = target: Cytochrome P450 3A4 (Homo sapiens) (UniProt P08684); assay: qHTS Assay for Inhibitors and Substrates of Cytochrome P450 3A4 (AID 884); further: on the % scale 0 is the no-effect control and ±100 the full control effect; nearly all actives have a fitted effect of over 50% in size
Cytochrome P450 3A4 (Homo sapiens), sequence (P08684 whole entry, looked up): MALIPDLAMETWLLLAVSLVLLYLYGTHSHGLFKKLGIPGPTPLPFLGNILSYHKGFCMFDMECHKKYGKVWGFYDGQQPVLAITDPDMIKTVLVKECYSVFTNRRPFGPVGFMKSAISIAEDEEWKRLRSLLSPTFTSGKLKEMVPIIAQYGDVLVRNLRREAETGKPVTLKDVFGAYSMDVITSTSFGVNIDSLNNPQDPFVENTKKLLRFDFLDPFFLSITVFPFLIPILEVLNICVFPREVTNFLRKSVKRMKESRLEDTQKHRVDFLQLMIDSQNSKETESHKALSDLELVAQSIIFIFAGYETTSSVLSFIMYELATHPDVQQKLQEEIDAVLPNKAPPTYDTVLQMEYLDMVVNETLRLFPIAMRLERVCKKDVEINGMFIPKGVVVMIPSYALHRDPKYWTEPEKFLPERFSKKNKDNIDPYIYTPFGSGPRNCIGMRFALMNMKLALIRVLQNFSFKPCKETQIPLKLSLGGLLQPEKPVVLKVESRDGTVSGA
Summary of the method: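 Luminescent readout of luciferin produced by CYP3A4 (20 nM) dealkylation of Luciferin-PPXE, 25 uM (its KM). NADPH-driven reaction ran 60 min at RT after 10 min compound preincubation; data scaled to 57 uM ketoconazole as 100% inhibition.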

[26] = Cell Viability - LYMP2-001 (AID 921);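 further: 0% = DMSO only and full inhibition = tetraoctylammonium bromide control wells; nearly all actives have a fitted effect of over 70% in size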
Summary of the method: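 qHTS, 1536-well; lymphoblastoid cells, 24 hr compound, 37 C; ATP by CellTiter-Glo, 30 min RT; luminescence; Hill-fit AC50.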

[27] = MultiTox-Fluor Cytotoxicity Assay - LYMP1-001 - Dead Cells (AID 946);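 further: 0% = DMSO and 100% = tetraoctylammonium bromide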
Summary of the method: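 LYMP1-001 lymphoblastoid cells (2500/well) treated 16 h at 37 C. Dead-cell protease cleavage of bis-AAF-R110 read at Ex/Em 485/520. Normalized to DMSO and 15 uM tetraoctylammonium bromide; AC50 from Hill fits.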

[28] = MultiTox-Fluor Cytotoxicity Assay - LYMP1-001 - Live Cells (AID 947);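 further: 0% = DMSO only and full inhibition = tetraoctylammonium bromide control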
[29] = Cell Viability - LYMP1-002 - Assay at 16 hr (AID 948);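 further: 0% = DMSO alone and full effect = 92 µM tetraoctylammonium bromide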
Summary of the method: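 Acute cytotoxicity is scored as a concentration-dependent fall in intracellular ATP in a human lymphoblastoid line (LYMP1-002) after 16 hr compound exposure at 37 C, measured by luciferase luminescence.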

[30] = MultiTox-Fluor Cytotoxicity Assay - LYMP1-002 - Live Cells (AID 955); further: on the % scale 0 is the no-effect control and ±100 the full control effect
Summary of the method: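 Cells were seeded at 2500 per well and incubated 5 hr. Compounds were then added for 16 hr at 37 C, followed by MultiTox-Fluor reagent for 60 min at room temperature and fluorescence reading of viable-cell protease signal.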

[31] = MultiTox-Fluor Cytotoxicity Assay - LYMP1-003 - Live Cells (AID 962);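 further: 0% = DMSO only and full loss = 92 µM tetraoctylammonium bromide; cytotoxic hits lower the live-cell protease signal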
Summary of the method: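 Acute cytotoxicity is scored as a drop in live-cell protease activity in human lymphoblastoid LYMP1-003 cells after 16 hr compound exposure at 37 C. AC50 values come from Hill-equation modelling of concentration-response data.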

[32] = Cell Viability - LYMP1-003 - Assay at 24 hr (AID 963);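 further: plate controls were DMSO only for no effect and tetraoctylammonium bromide positive control for full effect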
Summary of the method: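 Cytotoxicity is scored as a concentration-dependent fall in ATP-linked luciferase signal in human lymphoblastoid LYMP1-003 cells treated 24 hr at 37 C in complete culture medium.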

[33] = Cell Viability - LYMP1-003 - Assay at 40 hr (AID 964); further: on the % scale 0 is the no-effect control and ±100 the full control effect; nearly all actives have a fitted effect of over 60% in size
Summary of the method: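 Luminescent ATP signal (CellTiter-Glo) served as the viability read-out after 40 hr compound treatment of human lymphoblastoid LYMP1-003 cells at 37 C. Decreases in ATP were fitted with the Hill equation to give AC50.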

[34] = Cell Viability - LYMP2-003 (AID 965);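 further: cells exposed to compounds for 24 h before reading; 0% = DMSO only and full effect = 92 µM tetraoctylammonium bromide; nearly all actives have a fitted effect of over 50% in size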
Summary of the method: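 Acute cytotoxicity is scored as a concentration-dependent drop in intracellular ATP, measured by luciferase luminescence in human lymphoblastoid cells treated for 24 hours at 37 C. AC50 values derive from Hill-equation modelling.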

[35] = Cell Viability - LYMP2-004 (AID 966);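 further: plate controls were DMSO only for no effect and tetraoctylammonium bromide control for full effect; nearly all actives have a fitted effect of over 65% in size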
Summary of the method: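 qHTS cytotoxicity: human lymphoblastoid line, 24 hr compound treatment, 37 C, complete medium. Viability read as cellular ATP via luciferase luminescence; tetraoctylammonium bromide served as positive control.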

[36] = Cell Viability - LYMP2-005 (AID 967);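 further: plate controls were DMSO only for no effect and 92 µM tetraoctylammonium bromide control for full effect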
Summary of the method: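 qHTS viability screen in LYMP2-005 cells: 24 h at 37 C with compound, ATP luminescence via CellTiter-Glo, AC50 from Hill curves.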

[37] = Cell Viability - LYMP2-009 (AID 968);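 further: 0% = DMSO alone and the full-kill end = tetraoctylammonium bromide at 92 µM; nearly all actives have a fitted effect of over 55% in size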
[38] = Cell Viability - LYMP2-011 (AID 969);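 further: 0% = DMSO only and full inhibition = 92 µM tetraoctylammonium bromide; nearly all actives have a fitted effect of over 60% in size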
Summary of the method: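 In this qHTS cytotoxicity format, compounds are tested across concentrations on human lymphoblastoid cells in complete medium for 24 hours at 37 C. Viability is taken as cellular ATP measured by luciferase luminescence.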

[39] = Cell Viability - LYMP2-013 (AID 970)
Summary of the method: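 Cytotoxicity is scored as a concentration-dependent drop in intracellular ATP in human lymphoblastoid cells after 24 hr compound exposure at 37 C. ATP is quantified by luciferase luminescence, and AC50 values come from Hill-equation modeling.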

[40] = Cell Viability - LYMP2-015 (AID 971)
Summary of the method: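 Cells are seeded at 2500 per well and incubated 5 hr at 37 C. Compounds are added across a concentration series for 24 hr at 37 C. CellTiter-Glo is added, and luminescence is read after 30 min at room temperature.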

[41] = Cell Viability - LYMP2-017 (AID 972)
Summary of the method: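 Cytotoxicity is scored as a concentration-dependent drop in cellular ATP in a human lymphoblastoid line after 24 hr treatment at 37 C. Values are AC50s from Hill-equation modelling.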

[42] = Cell Viability - LYMP2-021 (AID 974)
Summary of the method: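 Loss of cellular ATP, measured with a luciferase-based CellTiter-Glo readout, serves as the toxicity signal in human lymphoblastoid cells treated for 24 hours at 37 C. Potency is reported as AC50 from a standard Hill model.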

[43] = Cell Viability - LYMP2-023 (AID 975)
Summary of the method: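 Steps: seed 2500 human lymphoblastoid cells per well, incubate 5 hr at 37 C, add compound for 24 hr at 37 C, add CellTiter-Glo, hold 30 min at room temperature, read luminescence. AC50 derived by Hill modelling.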

CC(C)COC(=O)c1ccccc1C(=O)OCC(C)C
inactive: Potency [1] > 92 µM | Potency [2] > 92 µM | Potency [3] > 92 µM | Potency [4] > 92 µM | Potency [5] > 92 µM | activity change, negative = cytotoxicity [6] -12.6% | activity change, negative = cytotoxicity [7] -26.2% | outcome [8] | outcome [9] | outcome [10] | outcome [11] | outcome [12] | outcome [13] | outcome [14] | outcome [15] | outcome [16] | outcome [17] | outcome [18] | outcome [19] | outcome [20] | outcome [21] | outcome [22] | outcome [23] | outcome [24] | Potency [25] | outcome [26] | Potency [27] | outcome [28] | outcome [29] | outcome [30] | outcome [31] | outcome [32] | Potency [33] | outcome [34] | outcome [35] | outcome [36] | outcome [37] | outcome [38] | outcome [39] | outcome [40] | outcome [41] | outcome [42] | outcome [43]
